Shown are actives, neighbours in structure and some others; about 2.2% of the full set was active somewhere.
HTR5A ag ctr – activates human HTR5A in OPRM1-OPRD1 agonist counter-screen; HTR5A agonist assay, luminescence, cell-based; activation, % at 9.3 µM; actives 0.61% (n = 340,000); in the data active = activation mostly above about 9.5%, no sharp cut-off; inactive = mostly below about 7.6%
sPLA2-III inh – Inhibits HGIII-sPLA2 liposome hydrolysis, primary screen. AID 743126. Q9NZ20. actives 0.56% (n = 370,000). inhibition, % at 12.2 µM. QFRET BODIPY PC-A2 liposome hydrolysis, fluorescence;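 active = inhibition above mean plus 3 SD of compounds lying within the high and low control bounds, cut at about 19% in these data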
Target sequence (Q9NZ20 whole entry, looked up): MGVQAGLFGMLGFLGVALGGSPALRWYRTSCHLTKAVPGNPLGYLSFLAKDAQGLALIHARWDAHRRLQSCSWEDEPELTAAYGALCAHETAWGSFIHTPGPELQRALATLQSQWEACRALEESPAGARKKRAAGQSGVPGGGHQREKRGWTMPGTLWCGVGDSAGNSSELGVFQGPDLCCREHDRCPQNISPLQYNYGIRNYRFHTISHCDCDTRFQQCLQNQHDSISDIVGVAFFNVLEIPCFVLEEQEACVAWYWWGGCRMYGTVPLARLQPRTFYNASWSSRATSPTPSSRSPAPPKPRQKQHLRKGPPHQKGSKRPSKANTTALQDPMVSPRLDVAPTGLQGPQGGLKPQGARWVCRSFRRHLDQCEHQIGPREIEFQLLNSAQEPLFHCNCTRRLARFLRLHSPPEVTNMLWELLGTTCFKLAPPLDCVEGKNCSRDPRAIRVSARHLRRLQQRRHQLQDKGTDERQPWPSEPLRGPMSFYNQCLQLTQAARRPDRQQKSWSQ
OPRM1-OPRD1 ag – OPRM1-OPRD1 heterodimerization agonism; cells, luminescence; actives 0.3% (n = 340,000); P35372+P41143; activation, % at 9.3 µM; AID 504326; in the data active = activation above about 18%
m5-HT2A agonist – activates the mouse 5-HT2A serotonin receptor | P35363 | activation, % at 7.6 µM | AID 624169 | actives 0.66% (n = 360,000) | CHO-K1 mHTR2A beta-arrestin complementation, luminescence; percent of 30 µM serotonin response;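 active = activation above a run cutoff, the mean activation of all tested compounds plus 3 SD, cut at about 14% in these data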
MOR-DOR inv ag – inverse agonists of human mu-delta opioid receptor heterodimerization. P35372+P41143. cell-based MOR-DOR heterodimer luminescence, inverse agonism. inhibition, % at 9.3 µM. actives 0.21% (n = 340,000); in the data active = inhibition above about 22%, passing the limit was not always enough
HTR5A inv ag – inverse agonist of human HTR5A in OPRM1-OPRD1 counter-screen; P47898; HTR5A cell line, luminescence, inverse agonism; inhibition, % at 9.3 µM; actives 0.083% (n = 340,000); in the data active = inhibition mostly above about 23%, no sharp cut-off; inactive = mostly below about 18%
MOR ag counter – OPRM1 agonism in mouse HTR2A counterscreen; U2OS OPRM1 beta-arrestin PathHunter, luminescence; DMSO 0%, DAMGO 9.3 µM 100%; AID 624380; shares compounds with m5-HT2A agonist; actives 5.3% (n = 2,300); activation, % at 9.3 µM;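 active = mean activation above the mean of DMSO-only wells plus 3 SD, cut at about 0.5% in these data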
m5-HT2A ag conf – mouse HTR2A agonism confirmed. shares compounds with m5-HT2A agonist. CHO-K1 PathHunter beta-arrestin recruitment, luminescence; DMSO 0%, 30 µM serotonin 100%. activation, % at 7.6 µM. actives 19% (n = 2,300). AID 624381;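 active = mean activation across triplicates above the hit threshold derived in the original primary screen, cut at about 15% in these data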
Of the large screens only hits and unclear results are named; the others gave an inactive call (follow-up assays come after a bar, where shown).

Cc1ccncc1CNC(=O)c1ccccc1	m5-HT2A agonist 16 | MOR ag counter inactive | m5-HT2A ag conf inactive
CCOC(=O)N1CCC(N2C(=O)c3ccc(C(=O)NCc4ccco4)cc3C2=O)CC1	m5-HT2A agonist 23 | MOR ag counter inactive | m5-HT2A ag conf inactive
CCCC(=O)N1CCC[C@]2(CC[C@@H](CCC(C)=O)O2)C1	none (no result: HTR5A ag ctr, OPRM1-OPRD1 ag, m5-HT2A agonist, MOR-DOR inv ag, HTR5A inv ag)
Cc1ccnc(SCc2cc(=O)c(OC(=O)c3ccc(C)c([N+](=O)[O-])c3)co2)n1	none (no result: HTR5A ag ctr, OPRM1-OPRD1 ag, m5-HT2A agonist, MOR-DOR inv ag, HTR5A inv ag)
Cc1ccc(S(=O)(=O)NN=C2CCC(C(C)(C)C)CC2)cc1[N+](=O)[O-] (stereo not given)	none (no result: sPLA2-III inh)
CC(/C=N/n1c(-c2ccncc2)n[nH]c1=S)=C\c1ccco1	sPLA2-III inh 23, m5-HT2A agonist 20 (no result: HTR5A ag ctr, OPRM1-OPRD1 ag, MOR-DOR inv ag, HTR5A inv ag) | MOR ag counter inactive | m5-HT2A ag conf inactive
CCN1CCN(c2ccc(NC(=O)c3ccc(Br)o3)cc2)CC1	none
Cc1c(Cl)cccc1NC(=O)COC(=O)Cc1ccsc1	m5-HT2A agonist 16 | MOR ag counter inactive | m5-HT2A ag conf inactive
CCOC(=O)C1=C(N)Oc2cc(O)ccc2C1c1ccc(C)cc1 (stereo not given)	m5-HT2A agonist 31 | MOR ag counter 1.1 | m5-HT2A ag conf inactive
Cc1nc2sc(C(c3ccccc3)N3CCN(CCO)CC3)c(O)n2n1 (stereo not given)	m5-HT2A agonist 32 | MOR ag counter inactive | m5-HT2A ag conf inactive
COCC(=O)N(C)[C@H]1C[C@H]2c3[nH]c4c(-c5ccc6c(c5)OCO6)cccc4c3CCN2C(=O)[C@H]1[C@H](C)O	none (no result: HTR5A ag ctr, OPRM1-OPRD1 ag, m5-HT2A agonist, MOR-DOR inv ag, HTR5A inv ag)
Cc1ccc(C(=O)NCC(=O)N(C)Cc2ccccc2C)s1	m5-HT2A agonist 19 (no result: HTR5A ag ctr, OPRM1-OPRD1 ag, MOR-DOR inv ag, HTR5A inv ag) | MOR ag counter inactive | m5-HT2A ag conf inactive
C=C1C(=O)OC2CC1C(OC(C)=O)CC(C)=CCCC(C)=CCCC2(C)O (stereo not given)	none (no result: HTR5A ag ctr, OPRM1-OPRD1 ag, MOR-DOR inv ag, HTR5A inv ag)
COc1ccc2[nH]c3c(c2c1)CCNC3=O	none
CN(CCOC(=O)c1cc2ccccc2o1)C1CN(Cc2cn(Cc3cccc(F)c3)nn2)S(=O)(=O)C1 (stereo not given)	none (no result: HTR5A ag ctr, OPRM1-OPRD1 ag, m5-HT2A agonist, MOR-DOR inv ag, HTR5A inv ag)
CCCCN(C(=O)c1cccc(S(=O)(=O)N2CCN(C)CC2)c1)c1c(N)n(CCC)c(=O)[nH]c1=O	m5-HT2A agonist 16 | MOR ag counter inactive | m5-HT2A ag conf inactive
COc1ccccc1NC(=O)CN1CCN(c2ccc(Cl)cc2)CC1	none
COP1(=O)CCOCC[C@H](CC(C)C)NC(=O)[C@H](CC(C)C)N1 (stereo not given in full)	none (no result: HTR5A ag ctr, OPRM1-OPRD1 ag, m5-HT2A agonist, MOR-DOR inv ag, HTR5A inv ag)
CCc1cc[n+](C(C(=S)Nc2cccc(C)c2)=C([O-])c2ccc(C)c([N+](=O)[O-])c2)cc1	m5-HT2A agonist 15 | MOR ag counter inactive | m5-HT2A ag conf inactive
O=C(CSc1nc2ccccc2c(=O)[nH]1)c1ccc(O)c(O)c1	none
CCCCCCCC/C=C\CCCCCCCC(=O)NCCc1ccc(O)c(O)c1	m5-HT2A agonist 34 | MOR ag counter inactive | m5-HT2A ag conf 170
CC(/C=C/C1(O)C(C)CC(O)CC1(C)C)OC1OC(CO)C(O)C(O)C1O (stereo not given)	m5-HT2A agonist 39 | MOR ag counter inactive | m5-HT2A ag conf inactive
Clc1ccccc1CN1CCN(c2ncccn2)CC1	m5-HT2A agonist 28 | MOR ag counter inactive | m5-HT2A ag conf 98
O=C(C(=O)N1CCC(CNC(=O)c2cccs2)CC1)c1cc2ccccc2o1	none (no result: HTR5A ag ctr, OPRM1-OPRD1 ag, m5-HT2A agonist, MOR-DOR inv ag, HTR5A inv ag)
CC(C)N(C(=O)CN1C(=O)C(=O)c2ccccc21)c1ccccc1	none
CCCCn1c(N)c(N(CCOC)C(=O)c2cc3c(s2)CCC(C)C3)c(=O)[nH]c1=O (stereo not given)	m5-HT2A agonist 15 | MOR ag counter inactive | m5-HT2A ag conf inactive
CN(C)c1ccc(-c2nn3c(-c4ccco4)nnc3s2)cc1	none (no result: HTR5A ag ctr, OPRM1-OPRD1 ag, m5-HT2A agonist, MOR-DOR inv ag, HTR5A inv ag)
